Rows were chosen to be rich in hits. Some 1.9% of all compounds tested hit in one or more screens of this group.
H9c2 protect = myocardial damage modulation in H9c2 cells; 360,000 tested, 0.63% active; AID 588492; protection from H2O2 cell death, % at 20 µM; H9c2 cardiomyocytes, H2O2 injury protection, ATPLite, 2 h;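 active = compounds giving at least 50% protection of heart cells from peroxide-induced death in the single-dose screen, raw or plate-pattern-corrected value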;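 also: 0% = DMSO wells with peroxide and 100% = DMSO wells without peroxide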
PP1 inh = blocks human PP1-alpha phosphatase, a PP5 counter-screen; P62136; purified PP1alpha, OMFP fluorescence; inhibition, % at 6.7 µM; 320,000 tested, 0.9% active; AID 2235;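 active = inhibition above the mean inhibition of all tested compounds plus 3 SD, computed separately for each screening campaign, cut at about 15% in these data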
ATG4B inh = ATG4B (human) cysteine protease inhibition; inhibition, % at 8.33 µM; AID 504462; Q9Y4P1; 340,000 tested, 0.51% active; ATG4B cleavage of LC3-PLA2, NBD-HPC fluorescence, 1 h; in the data active = inhibition above about 40%
Target sequence (Q9Y4P1 whole entry, looked up): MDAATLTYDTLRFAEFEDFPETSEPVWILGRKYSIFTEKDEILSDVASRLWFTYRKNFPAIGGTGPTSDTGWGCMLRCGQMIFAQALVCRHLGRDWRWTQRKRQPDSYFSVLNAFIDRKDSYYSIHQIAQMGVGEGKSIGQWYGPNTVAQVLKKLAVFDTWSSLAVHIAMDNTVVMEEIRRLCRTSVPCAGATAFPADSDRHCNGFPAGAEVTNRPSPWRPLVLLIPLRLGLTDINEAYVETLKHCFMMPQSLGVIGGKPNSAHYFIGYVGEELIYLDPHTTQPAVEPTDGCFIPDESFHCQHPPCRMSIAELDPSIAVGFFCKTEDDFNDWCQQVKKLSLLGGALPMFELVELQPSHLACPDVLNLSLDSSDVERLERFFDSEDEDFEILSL
PP5 primary = blocks human protein phosphatase 5 activity; 320,000 tested, 0.18% active; P53041; AID 1987; inhibition, % at 6.7 µM; purified PP5c, OMFP substrate fluorescence;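 active = inhibition above the campaign's mean inhibition across all tested compounds plus 3 SD, cut at about 9.5% in these data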;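 also: 0% = DMSO only and 100% = 100 µM cantharidin control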
PP1 confirm = confirmation of human PP1 phosphatase inhibitors; shares compounds with PP1 inh; purified PP1alpha, OMFP substrate fluorescence; inhibition, % at 6.7 µM; 1,900 tested, 52% active; AID 2358;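 active = mean PP1 inhibition above a set limit taken from the earlier primary screen, cut at about 15% in these data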
PP5 counter = PP5 phosphatase inhibition, counter-screen for PP1 inhibitors. purified PP5c, OMFP fluorescence. inhibition, % at 6.7 µM. 1,900 tested, 4% active. shares compounds with PP1 inh;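 active = mean PP5 inhibition over triplicate wells above about 9.5% taken from the earlier PP1 screen, limit read from the data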
* = called active by the depositor; · = no result shown.

SMILES | H9c2 protect | PP1 inh | ATG4B inh | PP5 primary | PP1 confirm | PP5 counter
CC(C)(C)c1ccc(-c2nn(CCC#N)cc2/C=N/O)cc1 | -5.4 | 32.3* | -6.5 | 4.0 | 0.7 | 1.6
CCOC(=O)c1cnc(-n2cc(C)cn2)nc1NCc1ccc2c(c1)OCO2 | 18.3 | 20.8* | -3.1 | 1.9 | 65.5* | 1.6
Nc1ccc2c(c1)C/C(=C/c1ccco1)C2=O | -10.7 | 51.2* | -5.8 | 0.3 | 9.0 | 2.6
COc1cc(/C=N/NC(=O)COc2c(C)cc([N+](=O)[O-])cc2C)ccc1OC(=O)c1ccccc1Br | -2.7 | 21.1* | 2.5 | 2.2 | 17.4* | 0.0
CCOC(=O)c1cnc(-n2nc(C)cc2C)nc1NC(C)c1ccccc1 (centres undefined) | 5.5 | 39.1* | -4.7 | 1.6 | 53.3* | 5.5
O=C(Nc1ccc2c(c1)OCCO2)c1c[nH]c(=O)n(-c2ccc(F)c(Cl)c2)c1=O | -4.7 | -3.0 | -3.4 | 0.8 | · | ·
Cc1ccc(-n2c(C)cc(-c3csc(N)n3)c2C)cc1 | -6.7 | 19.4* | 27.1 | -1.1 | 2.5 | -2.5
CCOC(=O)c1cnc(-n2nc(C)cc2C)nc1NCCO | -2.7 | -0.5 | -8.4 | -0.4 | · | ·
Cc1[nH]c(=O)[nH]c(=O)c1CSc1nnc(CCCCCNC(=O)OC(C)(C)C)o1 | 12.8 | 23.3* | 8.0 | 0.8 | -3.3 | -3.3
CC(=O)Nc1ccc(S(=O)(=O)N(C)CC(=O)OC2CCCCC2=O)cc1 (centres undefined) | 7.6 | -0.2 | -6.1 | 1.2 | · | ·
Cc1ccc(-c2cc(C(=O)Nc3ccc(S(=O)(=O)N4CC(C)OC(C)C4)cc3)[nH]n2)c(O)c1 (centres undefined) | -24.3 | 18.9* | -1.6 | 1.6 | 16.1* | 0.7
COc1cc(/C=N/Nc2nc(Nc3ccc(C)cc3)nc(-n3nc(C)cc3C)n2)cc(OC)c1OC | 57.2* | 22.2* | -23.8 | 4.1 | 21.4* | 0.3
CC1CCN(C(=O)COC(=O)Cn2cnc3ccccc32)CC1 | 8.3 | · | 6.7 | · | · | ·
COc1ccc(N2Cc3ccc(C(=O)N/N=C\c4ccc(O)cc4O)cc3C2)cc1 | · | 18.8* | · | 3.8 | 13.3 | -2.7
CCC(C)(C)c1ccc(OCCCC[n+]2ccc(C)cc2)c(C(C)(C)CC)c1 | · | 20.9* | 11.3 | 2.1 | -6.0 | -0.1
COc1ccccc1Nc1nnc(C)c(=O)[nH]1 | 6.1 | 0.2 | -2.1 | 1.5 | · | ·
COC(=O)c1ccc(CSc2nc3scc(-c4cccs4)c3c(=O)[nH]2)o1 | -12.2 | 22.1* | 53.5* | 0.7 | 8.9 | -2.0
CC(C)(C)c1nnc(NS(=O)(=O)c2ccc([N+](=O)[O-])cc2)s1 | -8.5 | · | 1.9 | · | · | ·
Cc1ccc(CS(=O)Cc2ccc(C(=O)NCc3ccc(OC(C)C)cc3)o2)cc1 (centres undefined) | -2.2 | -4.3 | -4.6 | -3.5 | · | ·
COc1ccc(N2CCN(c3ccc(NC(=O)/C=C\C(=O)O)cc3)CC2)cc1 | -0.2 | 19.7* | -1.6 | 1.4 | -3.9 | -5.0
Cc1ccc2nc(N3C(=O)C(O)=C(C(=O)c4cc5ccccc5o4)C3c3cccs3)sc2c1 (centres undefined) | 10.9 | 12.0 | 1.5 | 0.5 | · | ·
O=C(Nc1cc(-c2ccccc2)[nH]n1)c1ccccc1F | -7.0 | 2.4 | 1.4 | -1.8 | · | ·
O=C(C1=C(O)C(=O)N(CCN2CCOCC2)C1c1cccc([N+](=O)[O-])c1)c1cc2ccccc2o1 (centres undefined) | 9.4 | · | · | · | · | ·
O=c1cc(-c2c(O)c3ccccc3n(Cc3ccccc3)c2=O)[nH][nH]1 | 17.1 | 28.7* | -0.2 | -0.1 | 4.8 | 2.0
O=C(c1cccc(N2CCCC2=O)c1)N1CCN(c2cccc(Cl)c2)CC1 | -2.1 | -2.6 | -0.9 | 1.9 | · | ·
COC(=O)N[C@@H]1C[C@H]2[C@@H]3CC[C@H]4C[C@@H](OC)CC[C@]4(C)[C@H]3CC[C@@]12C | -11.5 | 0.0 | 0.4 | 1.5 | · | ·
COc1nc(Nc2ccc([N+](=O)[O-])cc2)nc(NC2CCCCC2)n1 | 5.3 | -0.6 | -6.6 | 3.6 | · | ·
CC(=O)NC(c1ccc(C)cc1)c1cc([N+](=O)[O-])c2cccnc2c1O (centres undefined) | 24.7 | 18.5* | -10.2 | 5.8 | 21.2* | 3.2
Cc1ccc(S(=O)(=O)n2ccc3c(OCCOCCSCC(NC(=O)OC(C)(C)C)C(=O)O)cccc32)cc1 (centres undefined) | 0.5 | 20.7* | 0.8 | 5.7 | 9.3 | 3.7
COc1cc(/C=C2/SC(=S)N(Cc3ccccc3)C2=O)ccc1OCC(=O)O | -3.4 | 20.3* | 28.1 | 2.4 | 11.8 | -0.8
